Experimental findings from ChEMBL document CHEMBL4513216, “Probing the Open Global Health Chemical Diversity Library for Multistage-Active Starting Points for Next-Generation Antimalarials” (ACS Infect Dis, 2020) are described below.

The structures appear in SMILES notation. Hit rate of the full screen: of about 69,000 compounds, about 8,600 (12%) showed an effect of 50% or more. This excerpt belongs to a sample that is enriched for strong results.

For this experiment, the system named is Plasmodium berghei. Put plainly: Screen against P. berghei liver stage (PbLuc), transformed with Luciferase, at 10uM. In kind it is functional, HepG2. The note with it: tested at 10 uM.
In the case of `CCN1CCN(c2ccc(CNC(=O)c3cc(C)on3)cn2)CC1`, the INHIBITION is 25.6%.

`O=C1N(CCO)CCCC12CCN(Cc1nnc(C3CC3)o1)C2` (stereo unspecified): the INHIBITION stood at 61.1%.

Regarding `Cc1ccc(C2(O)CCN(C(=O)CCn3ccc(=O)[nH]c3=O)CC2)nc1`, the INHIBITION is listed as 82%.

`N#CCCN(C(=O)CN1CCCC1c1cccs1)c1ccccc1F` (stereo unspecified): the INHIBITION was determined as 13.833%.

For `c1csc(CCNc2nc(-c3ccncc3)nc3c2CCNCC3)c1`, the INHIBITION is 31.6%.

Turning to `Cc1nc(CN2C(=O)CC[C@@H]3[C@H]2CCN3C(=O)C2CCCO2)cs1` (stereo partly specified), the INHIBITION was 15.4%.

In the case of `CC(C)N1CC2(CCCN(Cc3noc(C4CCCC4)n3)C2)CCC1=O` (stereo unspecified), the INHIBITION is on record as 50.5%.

For `OCCNC1CSCCc2ccccc21` (stereo unspecified), the INHIBITION was -56.6%.

Regarding `COCCc1noc(CN(C)C(=O)c2cccc(N3CCCC3=O)c2)n1`, the INHIBITION amounted to 13.9%.

For `CC(Cn1cncn1)NC(=O)c1cn(Cc2ccccc2F)nn1` (stereo unspecified), the INHIBITION came out at 68.8%.

Consider `COCCN1CCC2(CCC(=O)N2Cc2csc(C)n2)CC1`, for which the INHIBITION is -45.8%.

As for `CCCC(=O)N1CCC(c2ncc3c(n2)CCNC3)CC1`, the INHIBITION was -28.6%.

For the compound `O=C(N[C@@H]1CN(C2CCCC2)C[C@@H]2CCCO[C@@H]21)c1cnccn1`, the INHIBITION came to -45.5%.

As to `O=C(NC1CCCC1)c1ccc(COCC(F)(F)F)o1`, the INHIBITION was 31.6%.

Regarding `Cc1ncsc1C(=O)Nc1cccc(OCC(F)F)n1`, the INHIBITION is 17.4%.

On to `COc1ccc(-n2cc3[nH][nH]c(=O)n3c2=O)cc1`, for which the INHIBITION is -3%.

In the case of `CCN1CCN(CCNC(=O)c2sc(C)nc2C)CC1`, the INHIBITION is reported as 1.75%.

Turning to `CCC(=O)N1CCC2(COCc3cnc(NCc4ccco4)nc32)C1` (stereo unspecified), the INHIBITION is 6.55%.

For `CN(C)CCOCC1CN(Cc2ccsc2)Cc2nnn(C)c21` (stereo unspecified), the INHIBITION turned out to be 38.2%.

On to `COC1CCN(C(=O)C2CCCC2)CC(=O)N(C)c2ccccc21` (stereo unspecified), for which the INHIBITION was determined as 33.6%.

On to `O=C([C@@H]1C[C@@H]2CCN(C3CCOCC3)C[C@@H]2O1)N1CCCC1`, for which the INHIBITION was determined as -24.1%.

As for `CC(=O)N1CCn2c(-c3cccc(F)c3)cnc2C12CCNCC2`, the INHIBITION turned out to be 24.9%.

On to `CC(C)C(=O)NC1CCCN(C(=O)c2ccccc2O)C1` (stereo unspecified), for which the INHIBITION was determined as 8.64%.

As for `Cc1cnc(C(=O)NCc2ccnc(N(C)C)c2)cn1`, the INHIBITION was determined as 11.6%.

For the compound `Cn1cc(CN2CCn3cc(CNC(=O)C4CCC4)nc3C2)cn1`, the INHIBITION came out at 14.4%.

Take `O=C(c1ccnnc1)N1C[C@H](Oc2ccccn2)[C@H]2OCCC[C@H]21`: the INHIBITION was determined as -15.9%.

For `O=C(NCCc1csc(-c2ccncc2)n1)C1CC(=O)N(C2CC2)C1` (stereo unspecified), the INHIBITION was 2.66%.

For `O=C(c1cnccn1)N1CCC(F)(F)C2(CCN(c3ccccn3)C2)C1` (stereo unspecified), the INHIBITION was 12.1%.

For the compound `Cc1cc(-c2cnc(N3CCNC(=O)C3)nc2-c2sccc2C)on1`, the INHIBITION is on record as 0.301%.

For `Cc1cccc(N2CCc3ncc(CNc4ccccn4)n3CC2)n1`, the INHIBITION is -26.1%.

Consider `CCc1nn(C)c(Cl)c1CN1CCN(c2ccc(C(N)=O)cn2)CC1`, for which the INHIBITION is on record as 40.7%.

Turning to `Cc1cc(CN2CC[C@H]3OCC[C@@]3(C(=O)NCc3ccco3)C2)no1`, the INHIBITION is -0.813%.

For `N#Cc1cccnc1NCc1cccnc1N1CCCCC1`, the INHIBITION is given as 51.7%.

Turning to `C/N=C1\c2cc3cc(OC)ccc3n2CCN1C`, the INHIBITION is -6.09%.

Turning to `CCCn1nc2c(cc1=O)CN(CCCS(N)(=O)=O)CC2`, the INHIBITION is listed as 47.6%.

For `COCC1CN(C(=O)c2ccoc2)Cc2cnn(CC3CCOCC3)c21` (stereo unspecified), the INHIBITION stood at 51.4%.

Consider `O=C1CCCN1Cc1ncn2c1CN(C(=O)NC1CCCC1)CCC2`, for which the INHIBITION was determined as -56.2%.

With `CCCn1cc(C(=O)NC(C)c2c(C)nn(CC)c2C)c(C)n1` (stereo unspecified), the INHIBITION is 43%.

On to `COc1ccc(CNCc2cn(C)nc2C)cc1`, for which the INHIBITION is reported as 24.8%.

With `CCC(=O)NCc1ccc(N2CCCCC2)cc1`, the INHIBITION is reported as -0.578%.

As to `CCCC(=O)N1CCCC1(C)c1nc(C)no1` (stereo unspecified), the INHIBITION was -3.97%.

For the compound `CNCC(=O)N1CCC(c2cccc(Oc3ccccc3)n2)CC1`, the INHIBITION is 29.5%.

`CN(C)C[C@H]1OC[C@@H]2CCN(C(=O)c3ccco3)C[C@@H]21`: the INHIBITION was determined as -4.56%.

For the compound `CC(C)c1noc(-c2cccc(OCC(N)=O)c2)n1`, the INHIBITION is on record as -110%.

With `COCCC(Cc1cccc(Br)c1)C(=O)O` (stereo unspecified), the INHIBITION is reported as 9%.

On to `Cc1nc(CN2CCN(c3ncnc4ccccc34)CC2)no1`, for which the INHIBITION amounted to 94.1%.

On to `COc1cccc2c1OCC(C(=O)NCCc1nnc(C)s1)C2` (stereo unspecified), for which the INHIBITION is 65.6%.

For the compound `O=S(=O)(N1CCOCC1)N1CCOC(CCc2ccccc2)C1` (stereo unspecified), the INHIBITION is -23.4%.

On to `O=C(O)[C@@H]1CN(C2CCCC2)C[C@H]1C1CC1`, for which the INHIBITION is on record as 57.9%.

Regarding `O=C(CCC(F)(F)F)N1CCCC2(CCC(=O)N(CC3CC3)C2)C1` (stereo unspecified), the INHIBITION came out at 59.4%.

Consider `Cc1cccc(OC2CCN(C(=O)NCCn3ccnc3)CC2)c1C`, for which the INHIBITION was -4.13%.

On to `Cc1ccc(F)cc1NC(=O)c1[nH]ncc1Br`, for which the INHIBITION worked out at 11.7%.

Take `Cc1noc(C)c1-c1cncc(C2CCCN2Cc2ncccc2F)n1` (stereo unspecified): the INHIBITION is on record as 1.5%.

On to `N#CCSCCCN1CCN(C(=O)c2cccc(Cl)c2)CC1`, for which the INHIBITION is listed as 10.7%.

`Cc1cc(NC(=O)N2CCCC2C(=O)NC2CC2)c2ncccc2c1` (stereo unspecified): the INHIBITION is listed as 22.6%.

`CC(C)Oc1ccc(CNC(=O)NCc2ccncc2)cc1F`: the INHIBITION is on record as 29.5%.

`CCc1nc(-c2ccnc(N3CCNCC3)n2)no1`: the INHIBITION was 29.6%.

With `CCCNC(=O)c1ncn2c1CN(CC(C)C)S(=O)(=O)c1ccccc1-2`, the INHIBITION is recorded as 57.9%.

On to `CCOCC(=O)N1CCC(c2nccn2C)CC1`, for which the INHIBITION worked out at 11.8%.

Consider `Cc1ncc(CN)c(-c2cn(C)c3ccccc23)n1`, for which the INHIBITION came to 9.05%.

On to `CCc1cc(-c2cc[nH]n2)nc(N2CCCC2)n1`, for which the INHIBITION was 14.6%.

For the compound `Cc1cc(N(C)C)nc(C2CCCN2)n1` (stereo unspecified), the INHIBITION is reported as 15.5%.

Take `O=C(c1cccc2cccnc12)N1CCCC(n2ccnc2)C1` (stereo unspecified): the INHIBITION is 17.02%.

`Cc1noc(C(C)N2CCN(Cc3nc(C)c(C)o3)CC2)n1` (stereo unspecified): the INHIBITION is given as -2.143%.

As to `O=C(NCC1(O)CCC1)c1c(O)cc(F)cc1F`, the INHIBITION worked out at 59.5%.

Take `c1ccc2oc(CCCN3CCCC3Cn3cncn3)nc2c1` (stereo unspecified): the INHIBITION is given as 30.8%.

In the case of `CCCN(C)C(=O)c1cc(S(=O)(=O)NCC)ccc1C`, the INHIBITION is on record as 16.6%.

Take `CN(C)C(=O)c1cc(-c2ccncc2)[nH]n1`: the INHIBITION is recorded as -8.28%.

Take `CC[C@H]1CN(C(=O)c2ccc(-n3cnnc3)nc2)CC[C@@]1(C)O`: the INHIBITION stood at 53.8%.

Regarding `Cc1noc(CN(Cc2cccs2)C2CC2)n1`, the INHIBITION came to 47.3%.

As to `O=C(c1scc2c1OCCO2)N1CCOC(CCc2ccccc2)C1` (stereo unspecified), the INHIBITION stood at 75%.
